Measurements: the supplement of paper PMC11150407
Among all 2,100 compounds or so, about 180 (8.6%) showed an effect of 50% or more. Many of the other results were omitted from the sample, so strong results are more common in it than they were.

What follows are compounds tested on MOLM1 and UCSD/AML1 (averaged) (assay: cell viability relative to DMSO control (POC); higher = less growth inhibition). Conditions: 1 µM; 72 h.
Experimental: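 Primary viability screen in the 3q26 EVI1-high AML cell lines MOLM1 and UCSD/AML1 (1.5e3 cells/well, 384-well), compounds at 1 uM for 72 h. ATP CellTiter-Glo read-out given as percent of viable cells over DMSO control (POC), averaged over duplicates. DMSO was the negative control and 5 uM etoposide the positive control. This mapping covers the MicroSource Spectrum and Selleck anticancer libraries (drug names).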

In order of falling cell viability:
1. O=C(NC(=O)c1c(F)cccc1F)Nc1ccc(Cl)cc1  118%
2. COC(=O)NC(=S)Nc1ccccc1NC(=S)NC(=O)OC  116%
3. N#C/C(=C\c1ccc(O)cc1)C(=O)O [alpha-CYANO-4-HYDROXYCINNAMIC ACID]  113%
4. CC(C)N(CCC(C(N)=O)(c1ccccc1)c1ccccn1)C(C)C (stereo not drawn)  113%
5. COC[C@]12CN(C=O)[C@@H]3[C@@H]4[C@H](OC)[C@H]1[C@@]3([C@@H](OC)C[C@H]2O)[C@@H]1C[C@@]2(O)[C@H](OC(=O)c3ccccc3)[C@@H]1[C@]4(OC(C)=O)[C@@H](O)[C@@H]2OC  111%
6. COP(N)(=O)SC (stereo not drawn)  111%
7. CC(C)(N)Cc1ccccc1  110%
8. CC[C@H]1[C@@H]2C[C@H]3[C@@H]4N(C)c5ccccc5[C@]45C[C@@H]([C@@H]2[C@H]5O)N3[C@@H]1O  109%
9. CC1=CCCC2C1(C)CCC(C)C2(C)CC/C(C)=C/Cn1c[n+](C)c2c(N)ncnc21 (stereo not drawn) [AGELASINE (stereochemistry of diterpene unknown)]  109%
10. C=CCc1ccc(OC)cc1  107%
11. C=C(C)[C@H]1Cc2c(ccc3c(=O)c4c(oc23)COc2cc(OC)c(OC)cc2-4)O1  106%
12. CC(=O)C1CCC2C3CCC4C[C@H](O)CCC4(C)C3C[C@H](O)C12C (stereo partly drawn) [DIHYDROXY (3alpha,12alpha)PREGNAN-20-ONE]  105%
13. C[N+]1(C)CCc2cc3c(cc2[C@H]1[C@@H]1OC(=O)c2c1ccc1c2OCO1)OCO3  104%
14. COC(=O)[C@@H]1C[C@H](OC(C)=O)C(=O)[C@H]2[C@@]1(C)CC[C@H]1C(=O)O[C@H](c3ccoc3)C[C@]21C  104%
15. CC1=C2C(=CO[C@H](C)[C@H]2C)C(O)=C(C(=O)O)C1=O  104%
16. C[C@H]1C(=O)O[C@@H]2CCN3CC=C(COC(=O)[C@](C)(O)[C@]1(C)O)[C@H]23  103%
17. CNC(Cc1c[nH]c2ccccc12)C(=O)O (stereo not drawn)  102%
18. CSc1nc(NC(C)C)nc(NC(C)C)n1  102%
19. COP(=S)(OC)Oc1ccc(Sc2ccc(OP(=S)(OC)OC)cc2)cc1  101%
20. CC(C)(C)C(=O)C(Oc1ccc(Cl)cc1)n1cncn1 (stereo not drawn)  99.8%
21. C[C@]12CC[C@H](O)C[C@H]1CC[C@@H]1[C@@H]2CC[C@]2(C)[C@@H](C3=CC(=O)OC3)[C@@H](O)C[C@]12O  99.6%
22. C[CH2][Hg][S]c1ccccc1C(=O)[O-].[Na+]  99.6%
23. CCSCC[C@H](N)C(=O)O  99.2%
24. C[C@]12CC[C@H](O)C[C@@H]1CC[C@@H]1[C@@H]2CC[C@]2(C)C(=O)CC[C@@H]12  98.7%
25. C=C[C@H]1CN2CC[C@H]1C[C@H]2[C@H](OC(=O)OCC)c1ccnc2ccc(OC)cc12  98.5%
26. O=c1c2ccccc2[se]n1-c1ccccc1  97.5%
27. c1ccc(/N=N/c2ccccc2)cc1  96.4%
28. C[C@@H]1C(=O)O[C@H]2[C@H]1CC[C@@]1(C)C=CC(=O)[C@@]3(C)O[C@@]213 [EPOXY (4,5alpha)-4,5-DIHYDROSANTONIN]  95.7%
29. S=C=NCc1ccccc1  95.3%
30. C/C=C(/C)C(=O)O[C@H]1CC[C@@]2(C)[C@@H]3CC[C@H]4[C@]5(O)C[C@H](O)[C@@]6(O)[C@@H](CN7C[C@@H](C)CC[C@H]7[C@@]6(C)O)[C@]5(O)C[C@@]42O[C@]13O  94.9%
31. N#C/C(=C\c1cccc(O)c1)C(=O)O [alpha-CYANO-3-HYDROXYCINNAMIC ACID]  94.3%
32. COc1cc2c(cc1OC)[C@H](C)NCC2  94.2%
33. C[C@@H]1CC[C@]2(NC1)O[C@H]1C[C@H]3[C@@H]4CC=C5C[C@@H](O)CC[C@]5(C)[C@H]4CC[C@]3(C)[C@H]1[C@@H]2C  94.1%
34. O=C(NC(=O)c1c(F)cccc1F)Nc1cc(Cl)c(OC(F)(F)C(F)C(F)(F)F)cc1Cl (stereo not drawn)  93.9%
35. CNC(C)[C@H](O)c1ccccc1 (stereo partly drawn)  93.6%
36. C[C@H]1CC[C@]2(NC1)O[C@H]1C[C@H]3[C@@H]4CC[C@H]5C[C@@H](O)CC[C@]5(C)[C@H]4CC[C@]3(C)[C@H]1[C@@H]2C  93.3%
37. N[C@@H]1C[C@H]1c1ccccc1.N[C@H]1C[C@@H]1c1ccccc1  93.1%
38. C[C@@H]1CC[C@@]2(OC1)O[C@H]1[C@@H](O)[C@H]3[C@@H]4CC[C@H]5C[C@@H](O[C@@H]6O[C@H](CO)[C@H](O[C@@H]7O[C@H](CO)[C@@H](O)[C@H](O[C@@H]8OC[C@@H](O)[C@H](O)[C@H]8O)[C@H]7O[C@@H]7O[C@H](CO)[C@H](O)[C@H](O[C@@H]8O[C@H](CO)[C@@H](O)[C@H](O)[C@H]8O)[C@H]7O)[C@H](O)[C@H]6O)[C@H](O)C[C@]5(C)[C@H]4CC[C@]3(C)[C@H]1[C@@H]2C  92.7%
39. C[C@@H]1C[C@H](O)[C@@]2(O)[C@]13CC(=O)OC[C@@]2(C)[C@@](C)(O)C(=O)C3  92.3%
40. CN[C@@H]1[C@@H](O)[C@@H](O[C@@H]2[C@@H](O)[C@H](O[C@H]3O[C@H]([C@@H](C)O)[C@@H](O)[C@H](O)[C@H]3N)[C@@H](N)C[C@H]2N)OC[C@]1(C)O  92%
41. CC1(C)C(=O)[C@@H]2O[C@@H]2[C@@]2(C)C1C[C@@H](O)[C@]1(C)C2CC[C@@]2(C)[C@H](c3ccoc3)OC(=O)C3OC321 (stereo partly drawn) [1,2alpha-EPOXYDEACETOXYDIHYDROGEDUNIN]  91.4%
42. CCC(C)C(=O)OC1CC2(C)C(c3ccoc3)OC(=O)CC23OC2(C)OC34C(OC(=O)C(C)C)C3(O)C(OC(=O)C5(C)OC5C)C5(C)CC3(O)C(C)(C5CC(=O)OC)C14O2 (stereo not drawn)  91.2%
43. C#CCOS(=O)OC1CCCCC1Oc1ccc(C(C)(C)C)cc1 (stereo not drawn)  89.9%
44. CC(C)c1ccc2c(c1O)CC[C@H]1C3=C(CC[C@]21C)C(=O)OC3  89.3%
45. COC(=O)C(c1ccccc1)C1CCCCN1 (stereo not drawn)  89.3%
46. CC(=O)O[C@H]1C[C@@H]2CC[C@@H]3[C@H](CC[C@@]4(C)[C@H]3C[C@H]([N+]3(C)CCCCC3)[C@@H]4OC(C)=O)[C@@]2(C)C[C@@H]1[N+]1(C)CCCCC1  88.6%
47. CC(C)(O)[C@@H]1[C@H]2OC(=O)[C@@H]1[C@]1(O)C[C@H]3O[C@]34C(=O)O[C@H]2[C@]14C  87.8%
48. CC(=O)[C@H]1CC[C@H]2[C@@H]3CC[C@H]4C[C@H](O)CC[C@]4(C)[C@H]3CC[C@]12C  87.7%
49. CC1(C)C(=O)C=C[C@@]2(C)C1=C(O)C(=O)[C@]1(C)[C@@H]2CC[C@@]2(C)[C@H](c3ccoc3)C[C@H]3O[C@]321  85.9%
50. CC(=O)O[C@H]1C[C@@H](OC(C)=O)C(C)(C)C2C[C@@H](OC(C)=O)[C@]3(C)C(CC[C@@]4(C)[C@H](c5ccoc5)C(=O)[C@H]5O[C@]543)[C@]21C (stereo partly drawn)  85.4%
51. CNC(=O)Oc1cccc2c1OC(C)(C)C2  85.3%
52. c1cc2c(cc1[C@H]1OC[C@H]3[C@@H]1CO[C@H]3c1ccc3c(c1)OCO3)OCO2  84.6%
53. Cc1nccc2c1[nH]c1cc(O)ccc12  81%
54. CC1=CC(=O)c2c(O)cccc2C1=O  74.6%
55. CC(C)C[C@H](CN)CC(=O)O  67.7%
56. C[C@H]1CC[C@]2(NC1)O[C@H]1C[C@H]3[C@@H]4CC[C@H]5C[C@@H](O[C@@H]6O[C@H](CO)[C@H](O[C@@H]7O[C@H](CO)[C@@H](O)[C@H](O[C@@H]8OC[C@@H](O)[C@H](O)[C@H]8O)[C@H]7O[C@@H]7O[C@H](CO)[C@@H](O)[C@H](O)[C@H]7O)[C@H](O)[C@H]6O)CC[C@]5(C)[C@H]4CC[C@]3(C)[C@H]1[C@@H]2C  65.2%
57. CCCCCCCCCCCCCCCC[n+]1ccccc1  62.3%
58. CC(=O)O[C@@H]1C[C@@]2(C)[C@H](c3ccoc3)C[C@H]3O[C@]32[C@]2(C)C(=O)C(O)=C3C(C)(C)C(=O)C=C[C@]3(C)[C@@H]12  19.3%
59. C[C@]12CC[C@H](O)C[C@H]1CC[C@@H]1[C@@H]2C[C@@H](O)[C@]2(C)[C@@H](C3=CC(=O)OC3)CC[C@]12O  18.7%
60. CC(=O)OC1CCC23C(=O)OC45CCC(C6=CC(=O)OC6)C4(C)CCC2C5CCC3(O)C1 (stereo not drawn)  5.23%
61. CC(=O)O[C@H]1C[C@H](O[C@H]2[C@@H](O)C[C@H](O[C@H]3[C@@H](O)C[C@H](O[C@H]4CC[C@@]5(C)[C@H](CC[C@@H]6[C@@H]5C[C@@H](O)[C@]5(C)[C@@H](C7=CC(=O)OC7)CC[C@]65O)C4)O[C@@H]3C)O[C@@H]2C)O[C@H](C)[C@H]1O[C@@H]1O[C@H](CO)[C@@H](O)[C@H](O)[C@H]1O  3.89%
62. C[C@H]1O[C@@H](O[C@H]2[C@@H](O)C[C@H](O[C@H]3[C@@H](O)C[C@H](O[C@H]4CC[C@@]5(C)[C@H](CC[C@@H]6[C@@H]5CC[C@]5(C)[C@@H](C7=CC(=O)OC7)[C@@H](O)C[C@]65O)C4)O[C@@H]3C)O[C@@H]2C)C[C@H](O)[C@@H]1O  3.82%
63. COc1ccc(C[C@H]2NC[C@H](O)[C@H]2OC(C)=O)cc1  3.59%
64. CC(=O)O[C@H]1CC[C@@]2(C)[C@H](CC[C@@H]3[C@@H]2CC[C@]2(C)[C@@H](C4=CC(=O)OC4)[C@@H](OC(C)=O)C[C@]32O)C1  2.29%
65. CC(C)[C@]12O[C@H]1[C@@H]1O[C@]13[C@]1(O[C@H]1C[C@H]1C4=C(CC[C@@]13C)C(=O)OC4)[C@@H]2O [Triptolide]  2.21%
66. C[C@@H]1O[C@@H](O[C@@H]2C=C3CC[C@@H]4[C@H](CC[C@]5(C)[C@@H](c6ccc(=O)oc6)CC[C@]45O)[C@@]3(C)CC2)[C@H](O)[C@H](O)[C@H]1O  2.01%
67. N#Cc1c(Cl)c(Cl)c(Cl)c(C#N)c1Cl  1.55%
68. CC[C@@]1(O)C(=O)OCc2c1cc1n(c2=O)Cc2cc3ccccc3nc2-1  1.42%
